Source: PubChem (National Center for Advancing Translational Sciences (NCATS))
GLA inh pH 4.5: qHTS Assay for Inhibitors of Human alpha-Galactosidase at pH 4.5 | Alpha-galactosidase A (Homo sapiens), P06280 | purified enzyme, 4-MU-alpha-Gal fluorescence, pH 4.5 | activity change, negative = inhibition, % at 105 µM | 230,000 tested, under 10 active;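 note: 0% = full activity with enzyme and -100% = basal without enzyme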
Target sequence (P06280 whole entry, looked up): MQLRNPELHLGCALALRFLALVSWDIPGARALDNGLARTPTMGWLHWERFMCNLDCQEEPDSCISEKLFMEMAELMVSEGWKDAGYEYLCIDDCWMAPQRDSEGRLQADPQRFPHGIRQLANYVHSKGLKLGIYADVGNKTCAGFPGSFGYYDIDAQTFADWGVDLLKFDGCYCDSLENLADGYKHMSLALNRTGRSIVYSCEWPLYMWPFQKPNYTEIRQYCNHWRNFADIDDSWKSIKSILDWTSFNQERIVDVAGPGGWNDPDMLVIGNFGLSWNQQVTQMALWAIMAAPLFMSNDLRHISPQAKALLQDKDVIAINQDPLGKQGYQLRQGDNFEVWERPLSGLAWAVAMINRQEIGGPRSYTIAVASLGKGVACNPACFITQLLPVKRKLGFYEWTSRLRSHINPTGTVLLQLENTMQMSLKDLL
GAA inh: qHTS Assay for Inhibitors of Human alpha-Glucosidase as a Potential Chaperone Treatment of Pompe Disease; purified human GAA, 4-MU-alpha-glucoside fluorescence; Potency, µM (doses to about 76.9 µM), for inactives: at the top dose activity change, negative = inhibition, usual class: inhibitors; actives 0.005% (n = 200,000); AID 1466, 2008;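 note: potency is the fitted concentration of half-maximal effect; plate controls were uninhibited enzyme wells for no effect and no-enzyme background for full effect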
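Human alpha-glucosidase, 4 nM, pre-mixed with test compounds before 400 uM 4-methylumbelliferyl substrate; 20 min room temperature at pH 5.0. Fluorescence read after pH 10 stop; AC50 values from Hill-equation fits.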
N370S GC: qHTS Assay for Inhibitors and Activators of N370S glucocerebrosidase as a Potential Chaperone Treatment of Gaucher Disease; Lysosomal acid glucosylceramidase (Homo sapiens), P04062; N370S GC spleen homogenate, 4MU-glucoside fluorescence; Potency, µM (series often up to 59.4 µM), for the others: at the top dose activity change, negative = inhibition, most hits filed as inhibitors; actives 0.092% (n = 330,000);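 note: potency is the fitted concentration of half-maximal effect; 0% = full enzyme activity and -100% = no enzyme basal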
GAA glycogen: qHTS Assay for Inhibitors and Activators of Human alpha-Glucosidase Cleavage of Glycogen. recombinant GAA, glycogen substrate, Amplex Red glucose oxidase fluorescence. AID 2100, 2009. actives 0.38% (n = 300,000). Potency, µM (doses to about 76.4 µM), for inactives: at the highest dose activity change, negative = inhibition, actives largely listed as inhibitors. Lysosomal alpha-glucosidase (Homo sapiens), P10253;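 note: potency is the fitted concentration of half-maximal effect; 0% = full enzyme reaction and -100% = no-enzyme basal signal; the screen sought inhibitors and activators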
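Natural-substrate format: glycogen cleavage by 4 nM human enzyme, glucose read by Amplex Red coupling (Ex 573, Em 610 nm). Normalized to enzyme and no-enzyme controls.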
aGlu spleen mod: qHTS Assay for Inhibitors and Activators of Human alpha-Glucosidase From Spleen Homogenate. Lysosomal alpha-glucosidase (Homo sapiens), P10253. human spleen homogenate, 4-MU-alpha-glucoside fluorescence. Potency, µM (series often up to 79.9 µM), for inactives: top-dose activity change, negative = inhibition, most hits filed as inhibitors. actives 0.006% (n = 240,000). AID 2112, 2009;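 note: potency is the fitted concentration of half-maximal effect; 0% = enzyme with vehicle and -100% = no enzyme basal signal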
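Human spleen homogenate (1 ug) incubated with compounds and 1 mM 4-methylumbelliferyl-alpha-D-glucopyranoside in pH 5.0 citrate/phosphate buffer, 37 C, 40 min. Stopped at pH 10; 4-MU fluorescence (Ex 365/Em 440 nm); AC50 by Hill fit.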
aGal spleen mod: qHTS Assay for Inhibitors and Activators of Human alpha-Galactosidase From Spleen Homogenate; human spleen homogenate, 4MU-alpha-Gal fluorescence, 40 min; Potency, µM (series often up to 80 µM), without a hit: top-dose activity change, negative = inhibition, actives largely listed as inhibitors; actives 0.008% (n = 240,000);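 note: potency is the fitted concentration of half-maximal effect; 0% = enzyme with vehicle and -100% = no enzyme basal signal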
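Fluorogenic readout (Ex 365/Em 440 nm) of 4-methylumbelliferone released from 1 mM 4-MU-alpha-galactoside by spleen homogenate, 40 min at 37C, pH 5.0. Data normalized to no-enzyme and enzyme controls; Hill-equation AC50 from compound titrations.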
Starred values were filed as active, the others as inactive; ? = inconclusive; . = no result shown; ! = repeats disagree; [ ] = another dose, or the depositor's remark. Hits are enriched below; roughly 0.43% of the tested compounds scored in any of these assays. Calls come from the whole dose curve; as a rule, active = well fitted curve in the direction sought with a large enough effect; inconclusive = small, poorly fitted or top-dose-only effect, or another doubt; inactive = no such curve, though single readings can be large; an effect the other way counts as inactive or inconclusive.

SMILES	GLA inh pH 4.5	GAA inh	N370S GC	GAA glycogen	aGlu spleen mod	aGal spleen mod
O=S(=O)(Nc1cccc2cccnc12)c1ccc(Br)cc1	.	.	6%	.	-4%	3%
Cc1cc(C)cc(N(CC(=O)NC2CCC(C)CC2)S(=O)(=O)c2c(C)[nH]c(=O)[nH]c2=O)c1 (stereo unspecified)	-10	.	0.4µM*	3%	-3%	-1%
CC1(C)CC(=O)C2=C(C1)NC1=C(C(=O)c3ccccc31)C2c1ccccc1 (stereo unspecified)	3	-4%	?	-21%	-5%	-2%
CC1(C)CCC[C@@](C)([C@H]2CC[C@]3(C)[C@@H]2[C@H](O)CC2[C@@]4(C)CC[C@H](O)C(C)(C)[C@@H]4[C@@H](O)C[C@]23C)O1 (stereo partly specified)	.	.	1%	.	6%	2%
N#CC(=C(/N)Sc1ccccc1N)/C(C#N)=C(/N)Sc1ccccc1N	-2	.	-19%	.	-3%	-1%
CCOc1ccccc1-c1nnc2n1N=C(c1ccc(OC)c(OC)c1)CS2	.	.	-2%	.	3%	-6%
Oc1ccc(/C=N/Nc2nccnc2Cl)cc1	0	-11%	-18%	11µM*	-7%	2%
COc1ccc(-c2cc(-c3ccccc3)nc3c2COc2ccccc2-3)cc1	.	.	.	-1%[76.3 µM]	.	.
O=S(=O)(CCC(F)=C(F)F)c1nnnn1C1CCCCC1	-8	.	-2%	.	2%	-4%
Cc1ccc(CNc2ncc(-c3ccc4c(c3)OCO4)n2C)cc1	-9	-3%	1%	20µM*	-4%	-5%
CCOc1cc(CNCCc2ccc(S(N)(=O)=O)cc2)ccc1OCc1ccccc1	-3	?	6.3µM*	2%	-1%	-12%
CCc1ccc(N2CCN(C(=O)c3ccc4c(c3)OCO4)CC2)cc1	.	.	-7%	-1%[76.3 µM]	.	.
COc1cc(-c2nc3ncccn3c2Nc2ccc(C)cc2C)ccc1O	.	.	.	10µM*	.	.
O=C(O)c1ccc(CN2C(=O)CSC2=S)cc1	8	-4%	2%	18µM*	-7%	-13%
CCCCCCC1(C)NC(=S)N(c2ccccc2)N1 (stereo unspecified)	4	-4%	9%	?	-6%	-8%
O=C1/C(=C/c2ccc(O)c(O)c2)Oc2ccccc21	.	.	3%	.	2%	21%
Cc1ccc([N+](=O)[O-])cc1-c1[nH]c(-c2ccc(O)c(O)c2)nc1-c1ccccc1	7	-14%	?	14µM*	1%	4%
Cc1[nH][nH]c(=O)c1C(c1ccc(-c2ccc(Cl)c(Cl)c2)o1)c1c(C)[nH][nH]c1=O	-2	-4%	-23%	32µM*	-11%	-6%
Nc1ccccc1Nc1cc(-c2ccccc2)[nH]n1	-5	1%	-1%	7.9µM*	9%	9%
CCOC(=O)c1ccccc1N1C(=O)CSC1=S	-7	0%	4%	28µM*	-6%	12%
O=C(/C=C/C#Cc1cccc(NS(=O)(=O)c2ccccc2)c1)NO	.	.	-12%	.	1%	8%
O=C(Nc1cc(S(=O)(=O)N2CCOCC2)ccc1N1CCOCC1)c1cc(=O)[nH]c2ccccc12	-11	?	4%	28µM*	-17%	-7%
Oc1ccc(NC(=S)Nc2ccc(O)cc2)cc1	7	-5%	?	3.1µM*	4%	10%
CC(C)(C)OC=O	.	.	-6%	.	0%	1%
Nc1cccc2c(=O)[nH]ccc12	.	.	0%	.	2%	15%
SMILES	GLA inh pH 4.5	GAA inh	N370S GC	GAA glycogen	aGlu spleen mod	aGal spleen mod
COC(=O)CCCC1=CC2=C(c3ccccc3)C(=O)C(C)(OC(=O)C3CCCC3)C(=O)C2=CN1CCCOC(C)C (stereo unspecified)	8	.	3%[12.8 µM]	.	12%[17.4 µM]	-7%[17.5 µM]
C[C@H](CCC(=O)NCC(=O)O)C1CC[C@H]2[C@H]3C(C[C@H](O)[C@]12C)[C@@]1(C)CC[C@@H](O)C[C@H]1C[C@H]3O (stereo partly specified)	.	.	0%	.	13%	2%
CC(C)C[C@H](NC(=O)[C@H](CO)NC(=O)[C@H](C)NC(=O)[C@H](CCCN=C(N)N)NC(=O)[C@H](CCCN=C(N)N)NC(=O)[C@@H](N)CC(C)C)C(=O)NCC(=O)O	.	.	1%	.	5%	4%
CCN1CCS/C1=C/C=C/C1=[N+](CC)CCS1	?	?	7.9µM*	-9%	?	-20%
Oc1ccc(NC(=S)Nc2ccccc2)cc1	22	3%	?	11µM*!	-2%	2%
COc1cccc(-c2nccc(NCc3cccs3)n2)c1	.	.	4µM*	.	9%	5%
CCCCCCCC/C=C/CCCCCCCC(=O)NCCOP(=O)(O)O	.	.	?	.	-10%	11%
Cc1ccc(-c2cc(C3C4C=CCC(C)C4C(=O)N3Cc3ccccc3)ccc2F)cc1 (stereo unspecified)	.	.	-2%	.	-9%	-1%
Nc1nc(N2CCN(c3ccccc3)CC2)n[nH]1	-3	7%	9%	10µM*	9%	3%
COc1ccc(Br)cc1S(=O)(=O)NNC(=O)c1c(C)nc2ccccn12	-2	6%	-7%	10µM*	2%	7%
Cc1ccc(S(=O)(=O)Oc2ccc(N=Nc3ccc(-c4ccc(N=Nc5c(O)ccc6cc(S(=O)(=O)O)cc(S(=O)(=O)O)c56)c(C)c4)cc3C)cc2)cc1	.	.	6%	.	-10%	9%
Cc1cc2c(c(=O)o1)[C@@H](O)[C@H]1O[C@@H]1C2=O	.	.	-3%[12.8 µM]	.	1%[17.4 µM]	1%[17.5 µM]
CCc1cccc(N(C)C(N)=Nc2cccc3ccccc23)c1	-4	.	13µM*	-3%	-9%	10%
O=C(NC1=NCCS1)C1Cc2ccccc2CN1C(=O)c1ccccc1 (stereo unspecified)	-4	-10%	5%	4µM*	-1%	11%
Cc1ccccc1N(C(=O)c1ccccn1)C(C(=O)NCc1ccccc1)c1ccncc1 (stereo unspecified)	.	.	-3%	-6%	.	.
Cc1ccc(O)c(Nc2c3ccccc3nc3ccccc23)c1	.	.	?	11µM*	.	.
COC(=O)c1ccccc1S(=O)(=O)N1CCc2nc(-c3ccccc3)c3c(c2C1)CO[C@@H](C)C3	0	.	4%[12.8 µM]	.	-4%[17.4 µM]	4%[17.5 µM]
O=C(NNC(=O)c1ccccc1-n1cccc1)c1ccc(Cl)cc1Cl	-4	?	6%	6%	5%	-4%
CCN1CCCc2cc(CN(CCN3CCOCC3)C(=S)Nc3cccc(C)c3)ccc21	-27	-4%	-24%	?	-3%	-8%
CC(=O)OCOC(c1ccc2ccccc2c1)P(=O)(OCOC(C)=O)OCOC(C)=O (stereo unspecified)	.	.	6%	.	-4%	?
O=C(/C=C/c1ccc(O)c(O)c1)OC(Cc1ccc(O)c(O)c1)C(=O)O (stereo unspecified)	-7	.	-19%	2µM*	8%	10%
